Measured values published in the supplement of paper PMC9694430.

Legend:
Test in all cases: thermal shift delta Tm vs DMSO control; higher = stronger stabilization (binding)
Settings in all cases: 12.5 µM; protein concentration 2 µM
LOC_OS02G45750-cb003 = test system: LOC_OS02G45750-cb003
Method in brief: (§1)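 Thermal shift values come from differential scanning fluorimetry on purified rice kinase domains made in E. coli, with melting temperatures obtained from Boltzmann fits. Samples of 19.5 μl held 2 μM kinase, 100 mM potassium phosphate pH 7.5, 150 mM NaCl, 10% glycerol, 5 × SYPRO Orange and compound in DMSO, and were heated from 25°C to 95°C at 0.05°C/s. Each shift is a triplicate mean relative to the DMSO-only protein sample.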

LOC_OS02G54510-cb004 = test system: LOC_OS02G54510-cb004
Method in brief: as §1

LOC_OS03G04050-cb001 = test system: LOC_OS03G04050-cb001
Method in brief: as §1

LOC_OS03G12390-cb001 = test system: LOC_OS03G12390-cb001
Method in brief: as §1

LOC_OS03G27990-cb004 = test system: LOC_OS03G27990-cb004
Method in brief: as §1

LOC_OS03G50450-cb001 = test system: LOC_OS03G50450-cb001
Method in brief: as §1

LOC_OS03G50810-cb003 = test system: LOC_OS03G50810-cb003
Method in brief: as §1

LOC_OS04G35114-cb001 = test system: LOC_OS04G35114-cb001
Method in brief: as §1

LOC_OS04G38480-cb003 = test system: T1, LOC_OS04G38480-cb003
T1 sequence (whole entry): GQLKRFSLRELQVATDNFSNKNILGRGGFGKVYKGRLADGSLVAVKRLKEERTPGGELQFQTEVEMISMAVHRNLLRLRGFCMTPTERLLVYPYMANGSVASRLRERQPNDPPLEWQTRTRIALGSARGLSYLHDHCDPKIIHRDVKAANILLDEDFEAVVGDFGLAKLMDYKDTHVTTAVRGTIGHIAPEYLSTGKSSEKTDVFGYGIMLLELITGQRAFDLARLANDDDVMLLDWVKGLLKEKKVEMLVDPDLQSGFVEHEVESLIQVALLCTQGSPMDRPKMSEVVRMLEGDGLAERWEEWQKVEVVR
Method in brief: as §1

LOC_OS04G41100-cb001 = test system: T2, LOC_OS04G41100-cb001
T2 sequence (whole entry): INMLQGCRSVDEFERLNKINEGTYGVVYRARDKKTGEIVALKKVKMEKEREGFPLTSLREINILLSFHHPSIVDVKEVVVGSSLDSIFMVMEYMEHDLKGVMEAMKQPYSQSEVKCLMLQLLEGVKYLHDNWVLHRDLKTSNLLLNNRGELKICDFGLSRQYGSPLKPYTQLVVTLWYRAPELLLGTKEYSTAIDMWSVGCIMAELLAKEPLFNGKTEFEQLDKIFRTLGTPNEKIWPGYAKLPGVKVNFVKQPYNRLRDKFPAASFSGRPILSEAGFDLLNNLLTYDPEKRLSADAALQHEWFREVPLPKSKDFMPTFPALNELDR
Method in brief: as §1

LOC_OS04G57630-cb004 = test system: LOC_OS04G57630-cb004
Method in brief: as §1

LOC_OS05G07850-cb002 = test system: LOC_OS05G07850-cb002
Method in brief: as §1

LOC_OS05G16824-cb004 = test system: LOC_OS05G16824-cb004
Method in brief: as §1

LOC_OS05G28520-cb001 = test system: LOC_OS05G28520-cb001
Method in brief: as §1

LOC_OS05G30820-cb001 = test system: LOC_OS05G30820-cb001
Method in brief: as §1

LOC_OS05G43570-cb004 = test system: LOC_OS05G43570-cb004
Method in brief: as §1

LOC_OS06G16330-cb003 = test system: LOC_OS06G16330-cb003
LOC_OS06G16330-cb003, sequence (as listed by the source): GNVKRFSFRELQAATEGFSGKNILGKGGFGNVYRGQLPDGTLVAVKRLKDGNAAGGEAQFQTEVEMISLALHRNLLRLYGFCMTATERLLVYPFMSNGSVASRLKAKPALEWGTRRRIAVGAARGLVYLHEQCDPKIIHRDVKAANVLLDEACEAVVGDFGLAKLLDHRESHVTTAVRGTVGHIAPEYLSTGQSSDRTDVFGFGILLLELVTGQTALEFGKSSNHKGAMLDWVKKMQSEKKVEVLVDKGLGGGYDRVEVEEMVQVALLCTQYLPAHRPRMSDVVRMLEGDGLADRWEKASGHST
Method in brief: as §1

LOC_OS06G22820-cb001 = test system: T3, LOC_OS06G22820-cb001
T3 sequence (whole entry): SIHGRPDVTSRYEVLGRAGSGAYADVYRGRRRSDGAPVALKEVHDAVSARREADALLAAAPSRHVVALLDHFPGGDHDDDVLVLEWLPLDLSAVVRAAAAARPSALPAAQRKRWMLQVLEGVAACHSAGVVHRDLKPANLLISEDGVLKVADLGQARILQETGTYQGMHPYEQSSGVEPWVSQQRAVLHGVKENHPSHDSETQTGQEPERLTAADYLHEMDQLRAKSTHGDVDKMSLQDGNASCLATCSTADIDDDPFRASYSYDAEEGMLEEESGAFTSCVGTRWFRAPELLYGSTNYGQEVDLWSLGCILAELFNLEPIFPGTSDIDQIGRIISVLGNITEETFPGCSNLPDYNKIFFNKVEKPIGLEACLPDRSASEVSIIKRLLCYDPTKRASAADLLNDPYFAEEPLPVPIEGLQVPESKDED
Method in brief: as §1

LOC_OS07G06570-cb004 = test system: LOC_OS07G06570-cb004
Method in brief: as §1

LOC_OS07G07230-cb001 = test system: LOC_OS07G07230-cb001
Method in brief: as §1
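Also: purified Escherichia coli-expressed rice kinase domain construct.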

Row | Compound | thermal shift delta Tm (LOC_OS02G45750-cb003) | thermal shift delta Tm (LOC_OS02G54510-cb004) | thermal shift delta Tm (LOC_OS03G04050-cb001) | thermal shift delta Tm (LOC_OS03G12390-cb001) | thermal shift delta Tm (LOC_OS03G27990-cb004) | thermal shift delta Tm (LOC_OS03G50450-cb001) | thermal shift delta Tm (LOC_OS03G50810-cb003) | thermal shift delta Tm (LOC_OS04G35114-cb001) | thermal shift delta Tm (LOC_OS04G38480-cb003) | thermal shift delta Tm (LOC_OS04G41100-cb001) | thermal shift delta Tm (LOC_OS04G57630-cb004) | thermal shift delta Tm (LOC_OS05G07850-cb002) | thermal shift delta Tm (LOC_OS05G16824-cb004) | thermal shift delta Tm (LOC_OS05G28520-cb001) | thermal shift delta Tm (LOC_OS05G30820-cb001) | thermal shift delta Tm (LOC_OS05G43570-cb004) | thermal shift delta Tm (LOC_OS06G16330-cb003) | thermal shift delta Tm (LOC_OS06G22820-cb001) | thermal shift delta Tm (LOC_OS07G06570-cb004) | thermal shift delta Tm (LOC_OS07G07230-cb001)
1 | C[C@H]1[C@H](C)CC[C@]2(C(=O)O)CC[C@]3(C)C(=CC[C@@H]4[C@@]5(C)C[C@@H](O)[C@H](O)[C@@](C)(CO)[C@@H]5CC[C@]43C)[C@H]12 [Asiatic Acid] | 0.12 °C | -0.04 °C | 0.11 °C | -0.01 °C | 0.08 °C | 0.19 °C | 0.31 °C | -0.09 °C | 0.96 °C | 0.3 °C | 0.45 °C | 0.11 °C | -3.69 °C | 0.47 °C | 0.73 °C | 1.08 °C | -0.23 °C | 0.71 °C | 0.82 °C | 0.24 °C
2 | Cc1cc(Nc2ncnc3ccc(NC4=NC(C)(C)CO4)cc23)ccc1Oc1ccn2ncnc2c1 [Irbinitinib (ARRY-380, ONT-380)] | 0 °C | 0.14 °C | 0.65 °C | -3.39 °C | -0.73 °C | -0.45 °C | -0.83 °C | -1.83 °C | 0.82 °C | 0.49 °C | 0.3 °C | 0.8 °C | -0.96 °C | 0.07 °C | 0.07 °C | 0.33 °C | -0.51 °C | 0.49 °C | 1.27 °C | 0.02 °C
3 | O=c1sn(-c2cccc3ccccc23)c(=O)n1Cc1ccccc1 [Tideglusib] | 0 °C | 0.35 °C | 0.13 °C | -1.57 °C | 0.89 °C | 0.32 °C | -0.5 °C | 2.38 °C | 0.78 °C | 0.34 °C | -0.25 °C | -3.79 °C | -13.5 °C | 0.99 °C | 0.39 °C | 0.01 °C | 0.99 °C | 0.6 °C | 1 °C | 0.27 °C
4 | C#Cc1cccc(Nc2ncnc3cc(OCCOC)c(OCCOC)cc23)c1 [Erlotinib] | 4.13 °C | 0.7 °C | 0.03 °C | 2.11 °C | 0.02 °C | -0.06 °C | 1.07 °C | 6.16 °C | 1.65 °C | -0.05 °C | 0.41 °C | 8.18 °C | -4.3 °C | 0.22 °C | 0.36 °C | -0.04 °C | 3.38 °C | 0.08 °C | 0.67 °C | -0.73 °C
5 | OC1CCC(Oc2cccc3cnc(Nc4ccc5nc[nH]c5c4)nc23)CC1 (stereo not given) | 17.1 °C | 2.66 °C | 0.39 °C | 8.52 °C | 5.39 °C | 7.93 °C | 7.28 °C | 7.42 °C | 4.8 °C | 5.03 °C | 4.38 °C | 13.5 °C | 18.9 °C | 0.67 °C | 2.88 °C | 1.07 °C | 12.4 °C | 0.29 °C | 1.85 °C | 0.34 °C
6 | Cc1ccc(NC(=O)c2cccc(N(C)C)c2)cc1NC(=O)c1ccc(O)cc1 | 0.7 °C | 0.45 °C | 0.56 °C | 0.34 °C | 0.26 °C | 0.28 °C | 0.7 °C | 0.46 °C | 0.87 °C | 0.23 °C | 0.32 °C | 0.13 °C | 0.14 °C | 0.63 °C | 0.58 °C | 0.61 °C | 0.4 °C | 0.59 °C | 0.77 °C | 0.22 °C
7 | Cc1cc(C(=O)Nc2nc3cccc(Cl)c3n2[C@@H]2CCCCN(C(=O)/C=C/CN(C)C)C2)ccn1 [Nazartinib (EGF816, NVS-816)] | 0.42 °C | 0.81 °C | 0.51 °C | 2.23 °C | 1.56 °C | 0.64 °C | 0.51 °C | 1.87 °C | 2.14 °C | 0.6 °C | 0.04 °C | 3.43 °C | -0.02 °C | 0.54 °C | 0.6 °C | 0.38 °C | 0.74 °C | 0.4 °C | 1.91 °C | 0.43 °C
8 | O=C(Nc1cccnc1)c1cc(-c2ccnc(F)c2)ccc1OCc1ccccc1 | 1.01 °C | 0.22 °C | 0.77 °C | 4.48 °C | 0.39 °C | 0.36 °C | 0.76 °C | 0.97 °C | 1.76 °C | 0.25 °C | 0.47 °C | 4.72 °C | 1.19 °C | 0.34 °C | 0.36 °C | -0.18 °C | -0.02 °C | 0.4 °C | 0.99 °C | 0.03 °C
9 | CNC(=O)c1ccc(Nc2ncc(C(F)(F)F)c(NCc3nccnc3N(C)S(C)(=O)=O)n2)cc1 | 9.52 °C | 1.99 °C | 0.04 °C | 5.45 °C | 3.54 °C | 2.16 °C | 4.32 °C | 5.66 °C | 2.85 °C | 1.45 °C | 2.75 °C | 10.8 °C | 9.21 °C | 6.38 °C | 4.15 °C | 0.69 °C | 5.49 °C | 0.27 °C | 0.66 °C | 0.51 °C
10 | COc1cc(Nc2c(C#N)cnc3cc(OCCCN4CCN(C)CC4)c(OC)cc23)c(Cl)cc1Cl [Bosutinib (SKI-606)] | 0.12 °C | 0.16 °C | 0.26 °C | 0.07 °C | 0.12 °C | -0.11 °C | -0.09 °C | 0.86 °C | 1.14 °C | 0.53 °C | -0.3 °C | 0.13 °C | -0.71 °C | 0.48 °C | 0.5 °C | 0.48 °C | -0.26 °C | 0.74 °C | 0.61 °C | 0.26 °C
11 | CN1CCN(c2ccc3nc(-c4c(N)c5c(F)cccc5[nH]c4=O)[nH]c3c2)CC1 [Dovitinib (TKI-258, CHIR-258)] | 13 °C | 0.96 °C | 0.58 °C | 2.88 °C | 4.19 °C | 2.43 °C | 4.84 °C | 7.2 °C | 1.57 °C | 0.95 °C | 1.24 °C | 6.74 °C | 12.6 °C | 1.08 °C | 0.71 °C | 0.77 °C | 3.64 °C | 0.56 °C | 1.13 °C | 0.36 °C
12 | Cc1nc2ccc(-n3ncc(C(=O)c4cc5ccccc5[nH]4)c3N)cc2[nH]1 | 2.94 °C | 4.14 °C | 0.05 °C | 1.25 °C | 0.29 °C | -0.16 °C | 0.75 °C | 3.8 °C | 0.93 °C | -0.16 °C | -0.26 °C | 2.01 °C | 0.01 °C | 0.51 °C | 0.59 °C | 0.2 °C | 0.87 °C | 0.56 °C | -0.34 °C | 0.11 °C
